Data published in doi:10.1101/2024.03.05.583629.

Biological target: pT7_6His-AlfaTag-HOXD13 (human, UniProt P35453 263-343)
Experiment: PADIT-seq
Settings: dsDNA, one strand shown

Chain of pT7_6His-AlfaTag-HOXD13 (P35453 263-343): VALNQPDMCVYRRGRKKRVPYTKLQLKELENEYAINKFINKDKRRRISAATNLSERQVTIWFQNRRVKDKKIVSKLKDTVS

**Q.** Which binding signal does the source give for “CTCGAGGATATCAAGATCTGGCCTCGGCAGCCCACGCGGAACCTCTAGCTAGCCGACTCACTATAGGGATAATCGCCCTGAGCAAAGACC” here?
**A.** -0.926 ± 0.109 log2FC

**Q.** “CTCGAGGATATCAAGATCTGGCCTCGGCGACCCACGCGGAACCTCTAGCTAGCCGACTCACTATAGGGATAATCGCCCTGAGCAAAGACC” was tested. Which binding signal did it give?
**A.** -1.05 ± 0.109 log2FC

**Q.** With “CTCGAGGATATCAAGATCTGGCCTCGGCATTTTAGGGGGAACCTCTAGCTAGCCGACTCACTATAGGGATAATCGCCCTGAGCAAAGACC” as the sequence, how does the binding signal read?
**A.** 1.57 ± 0.105 log2FC

**Q.** How did the binding signal turn out when “CTCGAGGATATCAAGATCTGGCCTCGGCATTTGGGCGGGAACCTCTAGCTAGCCGACTCACTATAGGGATAATCGCCCTGAGCAAAGACC” was run?
**A.** -0.941 ± 0.11 log2FC

**Q.** How did the binding signal turn out when “CTCGAGGATATCAAGATCTGGCCTCGGCAAACTAAAAGGAACCTCTAGCTAGCCGACTCACTATAGGGATAATCGCCCTGAGCAAAGACC” was run?
**A.** -0.484 ± 0.203 log2FC

**Q.** “CTCGAGGATATCAAGATCTGGCCTCGGCGCGTGGTATGGAACCTCTAGCTAGCCGACTCACTATAGGGATAATCGCCCTGAGCAAAGACC” was tested. Which binding signal did it give?
**A.** -1.06 ± 0.113 log2FC

**Q.** For “CTCGAGGATATCAAGATCTGGCCTCGGCACCGTAAAAGGAACCTCTAGCTAGCCGACTCACTATAGGGATAATCGCCCTGAGCAAAGACC”, which binding signal is on record?
**A.** 1.91 ± 0.0753 log2FC

**Q.** How did the binding signal turn out when “CTCGAGGATATCAAGATCTGGCCTCGGCGCGTGGGTTGGAACCTCTAGCTAGCCGACTCACTATAGGGATAATCGCCCTGAGCAAAGACC” was run?
**A.** -1.06 ± 0.134 log2FC

**Q.** How did the binding signal turn out when “CTCGAGGATATCAAGATCTGGCCTCGGCCTTTTAGAGGGAACCTCTAGCTAGCCGACTCACTATAGGGATAATCGCCCTGAGCAAAGACC” was run?
**A.** 1.1 ± 0.092 log2FC

**Q.** With “CTCGAGGATATCAAGATCTGGCCTCGGCCTTTTATCGGGAACCTCTAGCTAGCCGACTCACTATAGGGATAATCGCCCTGAGCAAAGACC” as the sequence, how does the binding signal read?
**A.** 1.63 ± 0.0763 log2FC

**Q.** With “CTCGAGGATATCAAGATCTGGCCTCGGCGACATAAAAGGAACCTCTAGCTAGCCGACTCACTATAGGGATAATCGCCCTGAGCAAAGACC” as the sequence, how does the binding signal read?
**A.** 1.3 ± 0.0763 log2FC

**Q.** With “CTCGAGGATATCAAGATCTGGCCTCGGCGCGACAGCGGGAACCTCTAGCTAGCCGACTCACTATAGGGATAATCGCCCTGAGCAAAGACC” as the sequence, how does the binding signal read?
**A.** -1.04 ± 0.131 log2FC

**Q.** With “CTCGAGGATATCAAGATCTGGCCTCGGCACGCTAAAAGGAACCTCTAGCTAGCCGACTCACTATAGGGATAATCGCCCTGAGCAAAGACC” as the sequence, how does the binding signal read?
**A.** -0.127 ± 0.102 log2FC
